The values that follow come from ChEMBL document CHEMBL2218924, “A broad activity screen in support of a chemogenomic map for kinase signalling research and drug discovery” (Biochem J, 2013).

Assay [1] addresses T1, Serine/threonine-protein kinase TBK1 (Homo sapiens) (UniProt Q9UHD2).
T1 sequence (whole entry): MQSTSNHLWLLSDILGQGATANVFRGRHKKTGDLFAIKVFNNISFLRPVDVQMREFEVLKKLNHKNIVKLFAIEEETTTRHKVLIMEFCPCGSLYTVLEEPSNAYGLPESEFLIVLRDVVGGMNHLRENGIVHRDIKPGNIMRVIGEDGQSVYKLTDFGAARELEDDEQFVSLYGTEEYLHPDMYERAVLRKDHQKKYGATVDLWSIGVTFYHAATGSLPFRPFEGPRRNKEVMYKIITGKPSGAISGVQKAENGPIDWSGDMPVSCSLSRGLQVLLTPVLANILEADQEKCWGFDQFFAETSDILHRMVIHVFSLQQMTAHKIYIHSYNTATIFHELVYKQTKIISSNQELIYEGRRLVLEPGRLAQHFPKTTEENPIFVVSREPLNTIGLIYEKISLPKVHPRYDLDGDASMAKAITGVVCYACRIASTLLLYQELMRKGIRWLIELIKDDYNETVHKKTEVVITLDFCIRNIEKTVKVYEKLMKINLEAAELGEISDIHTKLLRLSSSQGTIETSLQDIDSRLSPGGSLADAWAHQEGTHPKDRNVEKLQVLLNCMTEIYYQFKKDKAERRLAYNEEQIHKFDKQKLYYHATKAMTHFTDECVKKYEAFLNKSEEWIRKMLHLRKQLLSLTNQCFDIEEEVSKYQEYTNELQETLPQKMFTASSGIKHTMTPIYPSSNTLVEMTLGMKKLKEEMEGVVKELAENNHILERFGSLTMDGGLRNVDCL
The settings on record: at 10 µM.

The target in assay [2] is T2, TGF-beta receptor type-1 (Homo sapiens) (UniProt P36897).
T2 sequence (whole entry): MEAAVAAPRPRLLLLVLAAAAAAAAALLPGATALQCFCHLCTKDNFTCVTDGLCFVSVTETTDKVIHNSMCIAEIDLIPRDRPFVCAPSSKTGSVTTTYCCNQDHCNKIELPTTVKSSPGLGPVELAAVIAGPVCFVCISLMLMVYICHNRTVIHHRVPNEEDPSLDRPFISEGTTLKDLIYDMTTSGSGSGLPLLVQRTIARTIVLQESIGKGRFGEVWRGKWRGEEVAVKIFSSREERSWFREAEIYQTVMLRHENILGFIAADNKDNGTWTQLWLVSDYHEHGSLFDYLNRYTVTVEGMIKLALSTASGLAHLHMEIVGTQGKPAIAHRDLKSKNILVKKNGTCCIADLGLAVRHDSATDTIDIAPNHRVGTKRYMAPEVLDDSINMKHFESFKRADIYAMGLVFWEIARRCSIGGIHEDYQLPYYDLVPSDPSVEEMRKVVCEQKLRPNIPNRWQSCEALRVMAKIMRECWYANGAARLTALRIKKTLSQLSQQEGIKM
The conditions noted are these: at 1 µM.

The target in assay [3] is T2, TGF-beta receptor type-1 (Homo sapiens). The settings on record: at 10 µM.
Assay [4] concerns the target Insulin-like growth factor 1 receptor (Homo sapiens) (UniProt P08069). The settings on record: at 1 µM.
Assay [5] has the same target. The settings on record: at 10 µM.
Assay [6] concerns the target T3, Inhibitor of nuclear factor kappa-B kinase subunit alpha (Homo sapiens) (UniProt O15111).
T3 sequence (whole entry): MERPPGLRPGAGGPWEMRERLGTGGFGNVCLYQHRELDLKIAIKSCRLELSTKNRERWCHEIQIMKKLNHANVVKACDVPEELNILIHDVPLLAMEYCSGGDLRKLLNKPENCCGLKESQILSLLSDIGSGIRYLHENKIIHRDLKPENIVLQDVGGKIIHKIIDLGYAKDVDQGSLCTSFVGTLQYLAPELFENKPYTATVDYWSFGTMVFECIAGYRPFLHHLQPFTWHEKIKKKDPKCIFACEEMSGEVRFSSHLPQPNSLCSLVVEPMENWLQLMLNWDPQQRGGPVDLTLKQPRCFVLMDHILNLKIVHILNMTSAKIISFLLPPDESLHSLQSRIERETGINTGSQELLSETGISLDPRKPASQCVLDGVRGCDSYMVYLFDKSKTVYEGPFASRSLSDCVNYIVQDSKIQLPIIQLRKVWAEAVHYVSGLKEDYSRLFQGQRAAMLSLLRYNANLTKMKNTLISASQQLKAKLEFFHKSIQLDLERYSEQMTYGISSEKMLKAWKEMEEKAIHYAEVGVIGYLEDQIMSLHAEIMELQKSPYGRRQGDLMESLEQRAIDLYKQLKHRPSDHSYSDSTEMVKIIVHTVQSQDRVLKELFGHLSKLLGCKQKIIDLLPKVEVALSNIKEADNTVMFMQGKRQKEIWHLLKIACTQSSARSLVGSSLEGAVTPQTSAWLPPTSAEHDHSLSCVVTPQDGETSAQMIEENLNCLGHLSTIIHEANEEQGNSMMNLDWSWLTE
The settings on record: at 1 µM.

Assay [7] addresses T3, Inhibitor of nuclear factor kappa-B kinase subunit alpha (Homo sapiens). The conditions noted are these: at 10 µM.
In assay [8] the target is T4, Inhibitor of nuclear factor kappa-B kinase subunit beta (Homo sapiens) (UniProt O14920).
T4 sequence (whole entry): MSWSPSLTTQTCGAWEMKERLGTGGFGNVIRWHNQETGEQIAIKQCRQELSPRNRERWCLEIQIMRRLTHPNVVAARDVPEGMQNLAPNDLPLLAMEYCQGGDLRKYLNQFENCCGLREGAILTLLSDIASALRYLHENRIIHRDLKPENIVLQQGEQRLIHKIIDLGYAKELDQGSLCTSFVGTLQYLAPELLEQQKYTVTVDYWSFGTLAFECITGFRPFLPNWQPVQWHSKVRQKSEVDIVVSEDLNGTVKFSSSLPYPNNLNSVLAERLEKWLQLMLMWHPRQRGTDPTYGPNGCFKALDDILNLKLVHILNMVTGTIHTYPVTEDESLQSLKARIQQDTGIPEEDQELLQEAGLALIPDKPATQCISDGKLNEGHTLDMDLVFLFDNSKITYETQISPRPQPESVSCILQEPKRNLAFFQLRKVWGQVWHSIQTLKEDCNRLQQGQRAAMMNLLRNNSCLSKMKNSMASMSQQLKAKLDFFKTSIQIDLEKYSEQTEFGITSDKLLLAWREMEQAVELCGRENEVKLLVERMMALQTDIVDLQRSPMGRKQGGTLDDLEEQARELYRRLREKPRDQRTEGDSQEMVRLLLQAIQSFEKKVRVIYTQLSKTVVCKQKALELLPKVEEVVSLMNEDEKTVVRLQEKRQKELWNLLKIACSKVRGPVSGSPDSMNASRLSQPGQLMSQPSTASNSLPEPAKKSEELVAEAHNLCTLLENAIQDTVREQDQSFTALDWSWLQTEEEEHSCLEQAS
The settings on record: at 1 µM.

For assay [9], the target named is T4, Inhibitor of nuclear factor kappa-B kinase subunit beta (Homo sapiens). The conditions noted are these: at 10 µM.
For assay [10], the target named is Insulin receptor (Homo sapiens) (UniProt P06213). The settings on record: at 1 µM.
Sequence of Insulin receptor (Homo sapiens) (P06213 28-758 limits assumed): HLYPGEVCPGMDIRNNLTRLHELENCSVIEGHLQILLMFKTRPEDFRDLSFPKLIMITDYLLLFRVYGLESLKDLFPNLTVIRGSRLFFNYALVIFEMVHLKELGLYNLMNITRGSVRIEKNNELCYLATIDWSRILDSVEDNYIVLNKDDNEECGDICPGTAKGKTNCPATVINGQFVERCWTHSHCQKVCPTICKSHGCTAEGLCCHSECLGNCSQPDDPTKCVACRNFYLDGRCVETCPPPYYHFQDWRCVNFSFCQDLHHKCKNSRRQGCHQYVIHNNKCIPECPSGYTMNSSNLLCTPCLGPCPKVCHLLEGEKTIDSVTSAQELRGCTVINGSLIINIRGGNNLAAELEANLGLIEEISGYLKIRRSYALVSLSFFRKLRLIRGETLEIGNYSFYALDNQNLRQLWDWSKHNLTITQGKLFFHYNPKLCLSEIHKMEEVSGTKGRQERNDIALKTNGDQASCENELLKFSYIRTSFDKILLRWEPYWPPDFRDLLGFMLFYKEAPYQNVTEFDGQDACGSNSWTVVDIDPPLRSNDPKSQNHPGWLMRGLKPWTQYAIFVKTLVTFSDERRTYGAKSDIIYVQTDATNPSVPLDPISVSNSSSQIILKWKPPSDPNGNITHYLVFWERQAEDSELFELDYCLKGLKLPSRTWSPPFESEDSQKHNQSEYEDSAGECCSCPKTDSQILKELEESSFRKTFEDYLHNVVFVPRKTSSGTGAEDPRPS
Sequence of Insulin receptor (Homo sapiens) (P06213 763-1382 limits assumed): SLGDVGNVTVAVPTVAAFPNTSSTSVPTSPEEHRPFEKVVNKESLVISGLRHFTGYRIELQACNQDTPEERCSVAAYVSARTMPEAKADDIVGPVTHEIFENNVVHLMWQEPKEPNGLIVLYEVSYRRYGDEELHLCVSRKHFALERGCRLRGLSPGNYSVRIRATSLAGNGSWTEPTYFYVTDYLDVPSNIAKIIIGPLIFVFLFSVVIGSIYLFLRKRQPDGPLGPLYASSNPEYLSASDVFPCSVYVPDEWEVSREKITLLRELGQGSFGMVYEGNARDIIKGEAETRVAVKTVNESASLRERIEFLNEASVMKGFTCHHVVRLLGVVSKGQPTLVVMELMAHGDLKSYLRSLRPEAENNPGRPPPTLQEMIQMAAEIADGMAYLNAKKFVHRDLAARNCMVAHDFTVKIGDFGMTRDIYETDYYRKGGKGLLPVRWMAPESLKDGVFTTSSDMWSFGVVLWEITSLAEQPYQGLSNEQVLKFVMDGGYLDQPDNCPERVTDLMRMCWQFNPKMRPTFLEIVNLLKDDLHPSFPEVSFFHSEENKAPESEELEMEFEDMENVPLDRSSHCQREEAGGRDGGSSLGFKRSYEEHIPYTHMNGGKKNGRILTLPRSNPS

Sequence of Insulin-like growth factor 1 receptor (Homo sapiens) (P08069 31-736 limits assumed): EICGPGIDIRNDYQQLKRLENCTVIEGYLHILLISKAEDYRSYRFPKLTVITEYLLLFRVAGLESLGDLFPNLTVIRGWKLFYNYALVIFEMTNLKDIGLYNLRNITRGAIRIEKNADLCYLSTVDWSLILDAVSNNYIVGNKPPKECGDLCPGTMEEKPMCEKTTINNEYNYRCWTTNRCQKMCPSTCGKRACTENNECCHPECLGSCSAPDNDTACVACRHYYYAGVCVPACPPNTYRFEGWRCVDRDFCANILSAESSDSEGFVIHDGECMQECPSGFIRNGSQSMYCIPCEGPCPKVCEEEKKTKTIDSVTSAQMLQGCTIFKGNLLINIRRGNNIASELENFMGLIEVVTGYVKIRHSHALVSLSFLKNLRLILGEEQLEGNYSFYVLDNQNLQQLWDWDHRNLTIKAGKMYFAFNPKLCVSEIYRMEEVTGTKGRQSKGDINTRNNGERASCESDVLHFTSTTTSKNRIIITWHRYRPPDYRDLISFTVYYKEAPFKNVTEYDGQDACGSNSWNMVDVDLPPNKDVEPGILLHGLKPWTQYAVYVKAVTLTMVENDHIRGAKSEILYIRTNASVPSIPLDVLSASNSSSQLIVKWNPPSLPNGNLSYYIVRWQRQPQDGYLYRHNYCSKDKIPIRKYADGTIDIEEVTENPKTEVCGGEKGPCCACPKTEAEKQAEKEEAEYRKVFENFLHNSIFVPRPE
Sequence of Insulin-like growth factor 1 receptor (Homo sapiens) (P08069 741-1367 limits assumed): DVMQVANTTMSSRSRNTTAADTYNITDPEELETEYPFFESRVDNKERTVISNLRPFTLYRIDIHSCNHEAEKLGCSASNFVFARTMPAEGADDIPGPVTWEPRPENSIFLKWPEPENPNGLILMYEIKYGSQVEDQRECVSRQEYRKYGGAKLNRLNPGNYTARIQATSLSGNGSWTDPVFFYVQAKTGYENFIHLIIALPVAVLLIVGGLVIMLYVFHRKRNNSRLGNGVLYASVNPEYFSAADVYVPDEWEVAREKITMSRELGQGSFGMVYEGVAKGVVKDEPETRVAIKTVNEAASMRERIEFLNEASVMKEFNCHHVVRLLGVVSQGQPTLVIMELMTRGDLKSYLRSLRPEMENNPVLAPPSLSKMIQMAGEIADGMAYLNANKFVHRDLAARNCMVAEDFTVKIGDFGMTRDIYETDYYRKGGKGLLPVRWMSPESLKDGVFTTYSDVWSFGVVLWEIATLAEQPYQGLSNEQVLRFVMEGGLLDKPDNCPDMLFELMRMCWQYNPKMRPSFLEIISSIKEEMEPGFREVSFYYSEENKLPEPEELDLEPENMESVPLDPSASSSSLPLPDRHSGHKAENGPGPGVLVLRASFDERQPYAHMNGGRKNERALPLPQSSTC

Consider `c1ccc2c(-c3ccncc3)c[nH]c2c1`, for which the residual activity (usually the signal under treatment as a percentage of the control signal) in [1] was 51%; in assay [2], 87%; in [3], 88%; in assay [4], 88%; in assay [5], 79%; in assay [6], 97%. In addition, the residual activity in [7] came out at 69%; in assay [8], 105%; in [9], 73%; in [10], 110%.
